High-throughput results (PubChem)
Compounds with a hit are over-represented: about 2.4% of the library has one in this group of screens.
CHO-K1 Ca antag – M1 antagonist counterscreen hit in parental CHO-K1 cells; ATP-induced calcium, Fluo-8 fluorescence; inhibition, % at 3 µM; actives 0.6% (n = 360,000);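 active = inhibition above a per-plate cutoff, the plate's mean sample inhibition plus 3 SD, cut at about 24% in these data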;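 note: 0% = DMSO plus EC80 ATP and 100% = DMSO alone without ATP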
CHRM1 PAM – human M1 muscarinic receptor positive allosteric modulators, primary screen, CHO-K1 cells, Fluo-8 calcium fluorescence, 1536-well; Muscarinic acetylcholine receptor M1 (Homo sapiens), P11229; CHO-K1 hM1, ACh EC20; 0% = ACh EC20, 100% = maximal ACh; activation, % at 3 µM; actives 0.088% (n = 360,000); AID 588819, 2011; in the data active = activation above about 19%, passing the limit was not always enough
Target sequence (P11229 whole entry, looked up): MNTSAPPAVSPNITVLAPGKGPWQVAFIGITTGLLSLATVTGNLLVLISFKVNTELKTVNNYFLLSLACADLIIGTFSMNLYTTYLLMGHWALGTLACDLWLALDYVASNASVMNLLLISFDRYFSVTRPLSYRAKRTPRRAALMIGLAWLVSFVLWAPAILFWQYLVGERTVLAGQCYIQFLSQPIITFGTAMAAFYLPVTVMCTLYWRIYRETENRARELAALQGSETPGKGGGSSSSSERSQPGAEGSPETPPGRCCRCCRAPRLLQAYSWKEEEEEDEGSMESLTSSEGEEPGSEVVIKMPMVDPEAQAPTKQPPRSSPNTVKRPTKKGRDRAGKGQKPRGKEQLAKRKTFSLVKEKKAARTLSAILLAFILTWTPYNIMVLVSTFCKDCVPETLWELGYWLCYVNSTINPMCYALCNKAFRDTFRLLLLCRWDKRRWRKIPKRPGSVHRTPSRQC
M1 ag – human M1 muscarinic receptor agonists, primary screen, Fluo-8 calcium fluorescence, CHO-K1 cells, HTS; Muscarinic acetylcholine receptor M1 (Homo sapiens), P11229; CHO-K1 hM1, agonist mode; 0% DMSO, 100% acetylcholine EC100; activation, % at 3 µM; actives 0.33% (n = 360,000); AID 588814, 2011;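 active = activation above the run's mean compound activation plus 3 SD, cut at about 16% in these data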;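 note: peak over basal fluorescence ratio within a 140 s kinetic read after compound addition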
CHO-K1 Ca PAM – nonselective calcium activators in parental CHO-K1 cells, primary screen, counter-screen for M1 PAM project, cell-based, Fluo-8 calcium fluorescence, full deck, 1536-well | ATP EC20; 0% at ATP EC20, 100% at ATP max | activation, % at 3 µM | actives 0.02% (n = 360,000) | AID 602247, 2012;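 active = activation above the run cutoff, the mean activation of all test compounds plus 3 SD, cut at about 40% in these data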;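 note: peak over basal fluorescence ratio in a 140 s read after ATP addition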
CHO-K1 Ca ag – counter-screen for M1 agonists: effect in parental CHO-K1 cells; Fluo-8 calcium fluorescence; scaled to maximal ATP response, vehicle zero; activation, % at 3 µM; actives 0.48% (n = 360,000); AID 602248, 2012; in the data active = activation above about 15%;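 note: untransfected CHO-K1 host cells lacking M1 receptor as counterscreen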
M1 antag – human M1 muscarinic receptor antagonists, primary screen, CHO-K1 cells, Fluo-8 calcium fluorescence, 1536-well | Muscarinic acetylcholine receptor M1 (Homo sapiens), P11229 | CHO-K1 hM1, ACh EC80 antagonist | inhibition, % at 3 µM | actives 1.3% (n = 360,000) | AID 588852, 2011;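 active = percent inhibition above its own plate's cutoff, namely the mean of that plate's compound wells plus 3 SD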;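 note: peak over basal fluorescence ratio during 140 s after agonist addition; 0% = ACh EC80 plus DMSO and 100% = DMSO alone without agonist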
Numbers without * were called inactive; · = not tested or not shown.

SMILES	CHO-K1 Ca antag	CHRM1 PAM	M1 ag	CHO-K1 Ca PAM	CHO-K1 Ca ag	M1 antag
Cc1ccccc1OCCN1CCC(Cc2ccccc2)CC1	-19.3	-11.3	-2.5	29.4	3.8	8.5
Cc1nnc2ccc(-c3ccc(NS(C)(=O)=O)cc3)nn12	-6.5	1.4	-5.9	19.1	0.9	2.2
COc1ccc(/C=N/NC(=O)c2nc(-c3ccccc3)n(-c3ccccc3)n2)cc1OC	24.7*	-7.2	-5.3	-9.4	1.2	7.5
Cc1nc2ccccc2c2oc(C(=O)Nc3ccc4c(c3)OCCO4)cc12	1.7	5.0	-2.1	6.5	0.2	-5.1
Cc1ccc(-n2nnnc2SCn2nnc3ccccc3c2=O)cc1	-2.5	-9.0	-2.9	-2.3	1.9	25.0
COc1cccc(C(=O)C2CCCN(CC3=Cc4cc(OC)ccc4OC3)C2)c1 (stereo unspecified)	-7.8	-30.4	-10.0	4.5	0.7	41.9*
Cc1ccc(NS(=O)(=O)c2ccc(-n3cccn3)cc2)c(C)c1	-11.6	-3.3	4.0	11.6	8.6	4.2
C/C=C(\C)C(=O)NCCN1C2=NC[C@H](C)N2C[C@@H]1Cc1ccc(OC)cc1	-6.1	-9.0	-13.6	0.9	0.0	5.0
Cc1cc(O)ccc1NC(=O)CCN1C(=O)c2ccc([N+](=O)[O-])cc2C1=O	-4.7	28.5*	-3.3	12.0	0.6	2.2
COc1ccc(-n2nc3cc(C)c(NC(C)=O)cc3n2)cc1	30.5*	-1.8	-4.7	-13.4	-0.6	0.5
O=C(Nc1nc2ccccc2[nH]1)c1ccc(Br)o1	-10.1	-0.9	-3.3	-4.4	5.0	3.5
CCc1nc2ccc(C(=O)NCCc3c[nH]c4ccccc34)cn2c1N(C)CCCc1ccccc1	-13.5	-18.5	-7.8	11.0	0.6	15.1
O=S1(=O)c2ccc(Br)cc2N2CCC[C@@H]2CN1Cc1ccc(Cl)cc1	3.3	-23.2	-6.2	-7.7	0.3	24.2*
CCn1c(=O)c(C(=O)NNC(=O)c2ccccc2Br)c(O)c2ccccc21	-8.5	10.6	9.8	2.8	16.8*	-17.1
Cc1cc(N2CCN(c3cccc(C(F)(F)F)c3)CC2)n2nc(C)nc2n1	9.6	30.9*	-0.9	7.1	-0.1	8.2
CC(=O)c1cccc(NC(=O)C2CCCN(S(C)(=O)=O)C2)c1 (stereo unspecified)	2.1	6.1	9.1	9.1	0.1	-8.2
COc1cc(NC(=O)CN2CCC(Cc3ccccc3)CC2)c(C)cc1[N+](=O)[O-]	-5.7	10.2	-2.3	14.5	-0.2	-8.3
CN1CCN(CCc2nc3cc(NC(=O)COc4ccc(Cl)cc4)ccc3n2C)CC1	25.9*	1.2	-5.3	-4.0	-0.6	3.7
CCCCC1(c2ccc(F)cc2)NC(=O)N(CC(=O)Nc2ccc(N3CCOCC3)cc2)C1=O (stereo unspecified)	-10.3	9.2	16.5*	26.4	7.5	-2.0
O=C(O)CCC(=O)N1CCc2cc(S(=O)(=O)NCCc3ccc(Cl)cc3)ccc21	-14.6	14.2	-0.4	12.2	2.0	-20.9
COc1cccc(CN2CCCC(C(=O)c3ccc4c(c3)OCO4)C2)c1O (stereo unspecified)	-15.9	-23.9	-7.5	14.8	0.7	40.7*
CCN(CC)CC#CC(OC)(c1ccccc1)c1ccccc1	-3.3	-37.7	-15.8	-0.9	-0.5	100.1*
Cc1ccc(NC(=O)CSc2ncnc3ccccc23)cc1S(=O)(=O)N1CCCCC1	19.9	-10.0	-6.8	7.6	11.3	22.9
c1ccc(CC[C@@H]2CC[C@@H](CCc3ccccc3)N2)cc1	-12.3	-27.2	-14.0	17.9	3.7	32.1*
C=CCn1c(SC(C)C(=O)NC2(C#N)CCCCC2)nnc1-c1ccc(OC)cc1 (stereo unspecified)	-0.1	-8.8	-3.3	2.3	0.7	33.0*
SMILES	CHO-K1 Ca antag	CHRM1 PAM	M1 ag	CHO-K1 Ca PAM	CHO-K1 Ca ag	M1 antag
Cc1onc(-c2c(F)cccc2Cl)c1C(=O)N1CCc2ccccc2C1	-6.9	-6.0	-5.8	19.5	0.3	27.3
Cc1cc(C)c(S(=O)(=O)N2CCN(c3ccc([N+](=O)[O-])c(-n4nc(C)cc4C)c3)CC2)c(C)c1	12.0	-2.2	-4.2	-11.6	-0.1	6.2
COc1ccc(C(=O)NC(=S)NNC(=O)c2c(-c3ccccc3)noc2C)cc1OC	-6.7	0.0	15.5	-6.2	15.1	-1.4
C=CC[C@@H](CC(=O)N(CCO)Cc1ccccc1)C(=O)N[C@H](COC(=O)[C@@H](CC=C)Cc1ccc(F)cc1)c1ccccc1	-12.9	-1.2	-1.8	-2.7	0.7	7.4
CCOC(=O)C1CCCN(C2CC(=O)N(c3ccc(C)cc3)C2=O)C1 (stereo unspecified)	-20.9	-3.8	20.1*	11.4	0.2	-6.9
COCCn1c(SCC(=O)NNC(=O)Cc2ccccc2)nc2ccccc2c1=O	24.5*	8.8	-2.6	-6.5	-0.2	-6.1
COc1ccc(S(=O)(=O)NCCSCc2ccco2)cc1Cl	11.4	22.5*	3.9	1.8	-0.5	-29.8
N#CC1=C(N)OC2=C(CC/C2=C\c2ccccc2Cl)C1c1ccccc1Cl (stereo unspecified)	-0.3	-1.6	-3.1	-10.3	2.0	7.3
COc1ccc(C(=O)C2CCCN(Cc3ccc4c(c3)OCCO4)C2)cc1F (stereo unspecified)	-13.0	-19.6	-5.8	13.0	1.6	11.6
O=C(Nc1ccc(Cl)cc1)Nc1ccccc1CC[N+](=O)[O-]	23.7*	-20.6	0.5	-13.6	9.8	11.4
CC(C)[C@H](NS(=O)(=O)c1ccc2c(c1)OCCO2)C(=O)OCC(=O)Nc1ccccc1Cl	-7.5	7.9	-8.0	-6.4	3.5	-5.9
CCOC(=O)c1[nH]c2ccc(F)cc2c1NC(=O)CCN1CCOCC1	0.5	6.2	-12.2	11.5	0.1	-7.6
CC(=O)c1cccc(CN2CCCC(C(=O)c3ccc4c(c3)OCO4)C2)c1 (stereo unspecified)	-7.5	-25.8	-10.2	8.6	1.7	71.7*
COc1cc(/C=C2/SC(=S)N(Cc3ccccc3)C2=O)ccc1OCC(=O)O	-0.1	15.1	1.0	18.4	1.3	-10.3
CCCCOc1ccccc1NC(=O)c1scc2c1OCCO2	-24.5	-0.9	-4.8	52.8*	2.3	0.2
